Results published in PubChem BioAssay (NCATS).
Where “and” joins values, the source holds several entries; their conditions need not be identical. Equal entries are not always repeated. Records with an inconclusive call do not appear. Calls of active or inactive are those of the source. Unless noted, calls follow the shape of the dose curve; as a rule, active = well fitted curve in the direction sought with a large enough effect; inconclusive = small, poorly fitted or top-dose-only effect, or another doubt; inactive = no such curve, though single readings can be large; an effect the other way counts as inactive or inconclusive.

Assays:
[1] = MultiTox-Fluor Cytotoxicity Assay - LYMP1-001 - Dead Cells (AID 946)
Outline: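 Cytotoxicity as increased dead-cell protease fluorescence (bis-AAF-R110, 485/520 nm), read 60 min after MultiTox-Fluor reagent. Human lymphoblastoid line exposed 16 h; Hill-fitted AC50, with DMSO as 0% and 15 uM tetraoctylammonium bromide as 100%.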

[2] = Cell Viability - LYMP1-002 - Assay at 16 hr (AID 948);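 also: 0% = DMSO alone and full effect = 92 µM tetraoctylammonium bromide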
Outline: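 LYMP1-002 human lymphoblastoid cells, 2500/well; 5 hr 37 C; cpd 16 hr 37 C; CellTiter-Glo 30 min RT; luminescence (ATP). Concentration-response, Hill-fit AC50. Pos ctrl tetraoctylammonium bromide.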

[3] = MultiTox-Fluor Cytotoxicity Assay - LYMP1-003 - Dead Cells (AID 961); also: nearly all actives have a fitted effect of over 70% in size
Outline: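 Dead-cell protease release, detected as bis-AAF-R110 fluorescence at 485/520 nm, was measured in LYMP1-003 cells after 16 h compound treatment at 37 C. AC50 values came from Hill-modeled qHTS curves normalized to DMSO (0%) and 15 uM tetraoctylammonium bromide (100%).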

[4] = Cell Viability - LYMP1-003 - Assay at 24 hr (AID 963);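 also: plate controls were DMSO only for no effect and tetraoctylammonium bromide positive control for full effect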
Outline: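 Cytotoxicity is scored as a concentration-dependent fall in ATP-linked luciferase signal in human lymphoblastoid LYMP1-003 cells treated 24 hr at 37 C in complete culture medium.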

[5] = Cell Viability - LYMP1-003 - Assay at 40 hr (AID 964); also: series mostly up to about 92 µM; % is scaled to controls: 0 for no effect and ±100 for the full control effect; nearly all actives have a fitted effect of over 60% in size
Outline: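 Luminescent ATP signal (CellTiter-Glo) served as the viability read-out after 40 hr compound treatment of human lymphoblastoid LYMP1-003 cells at 37 C. Decreases in ATP were fitted with the Hill equation to give AC50.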

[6] = Cell Viability - LYMP2-003 (AID 965);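 also: cells exposed to compounds for 24 h before reading; 0% = DMSO only and full effect = 92 µM tetraoctylammonium bromide; nearly all actives have a fitted effect of over 50% in size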
Outline: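 CellTiter-Glo luminescence (cellular ATP) after 24 h compound exposure at 37 C in complete medium; 2500 cells/well, 5 h settling beforehand. Concentration-response fitted to standard Hill equation for AC50. Tetraoctylammonium bromide served as positive control.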

[7] = Cell Viability - LYMP2-004 (AID 966);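 also: plate controls were DMSO only for no effect and tetraoctylammonium bromide control for full effect; nearly all actives have a fitted effect of over 65% in size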
Outline: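 qHTS cytotoxicity: human lymphoblastoid line, 24 hr compound treatment, 37 C, complete medium. Viability read as cellular ATP via luciferase luminescence; tetraoctylammonium bromide served as positive control.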

[8] = Cell Viability - LYMP2-011 (AID 969);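 also: 0% = DMSO only and full inhibition = 92 µM tetraoctylammonium bromide; nearly all actives have a fitted effect of over 60% in size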
Outline: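 In this qHTS cytotoxicity format, compounds are tested across concentrations on human lymphoblastoid cells in complete medium for 24 hours at 37 C. Viability is taken as cellular ATP measured by luciferase luminescence.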

[9] = Cell Viability - LYMP2-015 (AID 971);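 also: 0% = DMSO only and full effect = 92 µM tetraoctylammonium bromide; nearly all actives have a fitted effect of over 55% in size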
Outline: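 Cells are seeded at 2500 per well and incubated 5 hr at 37 C. Compounds are added across a concentration series for 24 hr at 37 C. CellTiter-Glo is added, and luminescence is read after 30 min at room temperature.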

[10] = Cell Viability - LYMP2-023 (AID 975);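 also: series mostly up to about 92 µM; plate controls were DMSO only for no effect and 92 µM tetraoctylammonium bromide control for full effect; nearly all actives have a fitted effect of over 55% in size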
Outline: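 Steps: seed 2500 human lymphoblastoid cells per well, incubate 5 hr at 37 C, add compound for 24 hr at 37 C, add CellTiter-Glo, hold 30 min at room temperature, read luminescence. AC50 derived by Hill modelling.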

[11] = Cell Viability - LYMP2-025 (AID 976);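 also: series mostly up to about 92 µM; plate controls were DMSO only for no effect and tetraoctylammonium bromide control for full effect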
Outline: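 Acute cytotoxicity is scored as a concentration-dependent fall in intracellular ATP, measured by luciferase luminescence, in human lymphoblastoid LYMP2-025 cells exposed to compound for 24 hours at 37 C. AC50 values come from standard Hill fits.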

[12] = Cell Viability - LYMP2-002 (AID 977);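 also: series mostly up to about 92 µM; plate controls were DMSO only for no effect and 92 µM tetraoctylammonium bromide for full effect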
Outline: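 In this qHTS viability screen, 2500 human lymphoblastoid cells per well receive compound for 24 hr at 37 C, and luciferase-based ATP luminescence gives the viability signal. Tetraoctylammonium bromide serves as positive control.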

[13] = Cell Viability - LYMP2-006 (AID 978); also: series mostly up to about 92 µM; % is scaled to controls: 0 for no effect and ±100 for the full control effect; nearly all actives have a fitted effect of over 60% in size
Outline: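 qHTS, 1536-well; 2500 cells/well, 5 hr 37 C; cpd 24 hr 37 C; CellTiter-Glo 30 min RT; luminescence. Tetraoctylammonium bromide pos. ctrl. AC50 via Hill eqn.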

[14] = Cell Viability - LYMP2-008 (AID 980); also: % is scaled to controls: 0 for no effect and ±100 for the full control effect; nearly all actives have a fitted effect of over 60% in size
Outline: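 Cells seeded at 2500/well and rested 5 hr at 37 C; compounds added over a concentration range and incubated 24 hr at 37 C; CellTiter-Glo added, 30 min at room temperature; luminescence read and AC50 fitted with Hill model.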

[15] = Cell Viability - LYMP2-012 (AID 982);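 also: cellular ATP by luciferase luminescence where a drop means cytotoxicity; cells exposed to compound for one day before reading; 0% = DMSO only and full loss = 92 µM tetraoctylammonium bromide; nearly all actives have a fitted effect of over 55% in size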
[16] = Cell Viability - LYMP2-014 (AID 983);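 also: series mostly up to about 92 µM; plate controls were DMSO only for no effect and 92 µM tetraoctylammonium bromide for full effect; nearly all actives have a fitted effect of over 50% in size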
Outline: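 Cells are plated at 2500/well and left 5 hr at 37 C. Compounds are added across a concentration range and incubated 24 hr at 37 C in complete medium. CellTiter-Glo is added, and luminescence is read after 30 min at room temperature.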

[17] = Cell Viability - LYMP2-020 (AID 986);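 also: series mostly up to about 92 µM; plate controls were DMSO only for no effect and tetraoctylammonium bromide at 92 µM for full effect; nearly all actives have a fitted effect of over 55% in size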
Outline: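 Seed 2500 cells per well and incubate 5 hr at 37 C. Add compounds at a concentration series and incubate 24 hr at 37 C. Add CellTiter-Glo, wait 30 min at RT, read luminescence, and fit a Hill curve for AC50.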

[18] = Cell Viability - LYMP1-002 - Assay at 40 hr (AID 994)
Outline: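 Cells are plated at 2500 per well and rested 5 hr at 37 C. Compounds are added and incubated 40 hr at 37 C. CellTiter-Glo reagent is added for 30 min at room temperature before luminescence is read.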

[19] = molecular target: Peroxisome proliferator-activated receptor delta (Homo sapiens) (UniProt Q03181); assay: qHTS assay for small molecule agonists of peroxisome proliferator-activated receptor delta signaling (AID 588534; calls by dose curve;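 also: 0% = DMSO basal wells and 100% = positive control agonist at 10 µM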)
Outline: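 Agonist-mode qHTS; reporter cells, 5 hrs 37 C pre-incubation; compound titration, 18 hrs 37 C; CCF4 dye, 2 hrs RT; fluorescence read. EC50/efficacy via Hill fit.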

[20] = molecular target: Retinoic acid receptor RXR-alpha (Homo sapiens) (UniProt P19793); assay: qHTS assay for small molecule antagonists of retinoid X receptor alpha signaling (AID 588546; active = well fitted inhibition curve with a large enough effect in the signal ratio, with a control signal flat, not every such curve was filed as active; the % refers to the signal ratio;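 also: cells stimulated with 9-cis-retinoic acid as agonist; % is scaled to controls: 0 for no effect and ±100 for the full control effect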); conditions: HEK293T RXRa-UAS-bla, beta-lactamase ratio, antagonist mode
Outline: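 Beta-lactamase reporter inhibition, read as CCF4 fluorescence ratio (ex 405, em 460/530 nm) after 2 h at RT. HEK293T UAS-bla cells, 2500/well, were stimulated with 9-cis-RA at 500 or 100 nM final alongside test compound for 18 h at 37 C.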

Retinoic acid receptor RXR-alpha (Homo sapiens), sequence (P19793 whole entry, looked up): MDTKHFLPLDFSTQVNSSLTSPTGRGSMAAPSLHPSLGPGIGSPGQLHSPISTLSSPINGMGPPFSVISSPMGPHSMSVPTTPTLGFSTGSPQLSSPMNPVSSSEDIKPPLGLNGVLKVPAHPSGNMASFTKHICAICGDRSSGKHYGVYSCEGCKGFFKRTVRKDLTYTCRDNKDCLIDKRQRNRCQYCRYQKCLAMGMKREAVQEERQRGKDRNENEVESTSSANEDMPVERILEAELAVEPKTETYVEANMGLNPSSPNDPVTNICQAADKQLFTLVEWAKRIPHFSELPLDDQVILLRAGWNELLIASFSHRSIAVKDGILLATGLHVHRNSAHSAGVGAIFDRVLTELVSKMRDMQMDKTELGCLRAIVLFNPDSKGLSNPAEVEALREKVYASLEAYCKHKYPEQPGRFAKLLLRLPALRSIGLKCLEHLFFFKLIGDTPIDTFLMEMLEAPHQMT
Peroxisome proliferator-activated receptor delta (Homo sapiens), sequence (Q03181 whole entry, looked up): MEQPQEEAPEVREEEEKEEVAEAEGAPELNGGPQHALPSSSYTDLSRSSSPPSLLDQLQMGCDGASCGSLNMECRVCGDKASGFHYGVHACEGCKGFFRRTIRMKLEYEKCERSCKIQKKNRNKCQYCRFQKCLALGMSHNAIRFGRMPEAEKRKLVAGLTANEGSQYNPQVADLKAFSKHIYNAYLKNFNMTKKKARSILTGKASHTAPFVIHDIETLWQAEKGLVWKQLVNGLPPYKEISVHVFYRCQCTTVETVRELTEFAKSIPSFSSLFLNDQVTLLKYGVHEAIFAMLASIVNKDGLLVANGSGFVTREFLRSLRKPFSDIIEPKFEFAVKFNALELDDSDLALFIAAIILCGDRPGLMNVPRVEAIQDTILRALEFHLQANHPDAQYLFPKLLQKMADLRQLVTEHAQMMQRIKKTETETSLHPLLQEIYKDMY

C=C(Cl)Cl
inactive: Potency [1] | Potency [2] | Potency [3] | Potency [4] | Potency [5] | Potency [6] | Potency [7] | Potency [8] | Potency [9] | Potency [10] | Potency [11] | Potency [12] | Potency [13] | Potency [14] | Potency [15] | Potency [16] | Potency [17] | Potency [18] | outcome [19] | max response [20] -1.27%

COc1ccc(C=O)cc1OC
inactive: Potency [1] | Potency [2] | Potency [3] | Potency [4] | Potency [5] | Potency [6] | Potency [7] | Potency [8] | Potency [9] | Potency [10] | Potency [11] | Potency [12] | Potency [13] | Potency [14] | Potency [15] | Potency [16] | Potency [17] | Potency [18] | max response [20] -9.7% and -21.1%

Cc1cccc(C#N)c1
inactive: Potency [1] | Potency [2] | Potency [3] | Potency [4] | Potency [5] | Potency [6] | Potency [7] | Potency [8] | Potency [9] | Potency [10] | Potency [11] | Potency [12] | Potency [13] | Potency [14] | Potency [15] | Potency [16] | Potency [17] | Potency [18] | outcome [19] | max response [20] 20.5%

CCOP(=S)(OCC)SCSC(C)(C)C
inactive: Potency [1] | Potency [2] | Potency [3] | Potency [4] | Potency [5] | Potency [6] | Potency [7] | Potency [8] | Potency [9] | Potency [10] | Potency [11] | Potency [12] | Potency [13] | Potency [14] | Potency [15] | Potency [16] | Potency [17] | Potency [18] | outcome [19] | max response [20] -12% and 0.279%

O=NN(c1ccccc1)c1ccccc1
inactive: Potency [1] | Potency [2] | Potency [3] | Potency [4] | Potency [5] | Potency [6] | Potency [7] | Potency [8] | Potency [9] | Potency [10] | Potency [11] | Potency [12] | Potency [13] | Potency [14] | Potency [15] | Potency [16] | Potency [17] | Potency [18] | outcome [19] | max response [20] -2.47% and 4.6%

NC(=S)Nc1ccccc1
inactive: Potency [1] | Potency [2] | Potency [3] | Potency [4] | Potency [5] | Potency [6] | Potency [7] | Potency [8] | Potency [9] | Potency [10] | Potency [11] | Potency [12] | Potency [13] | Potency [14] | Potency [15] | Potency [16] | Potency [17] | Potency [18] | outcome [19] | max response [20] 6.2% and -12.5% and -20.4%

O=C(Cl)/C=C/C(=O)Cl
inactive: Potency [1] | Potency [2] | Potency [3] | Potency [4] | Potency [5] | Potency [6] | Potency [7] | Potency [8] | Potency [9] | Potency [10] | Potency [11] | Potency [12] | Potency [13] | Potency [14] | Potency [15] | Potency [16] | Potency [17] | Potency [18] | outcome [19] | max response [20] -3.28%

O=C(Cl)C(Cl)(Cl)Cl
inactive: Potency [1] | Potency [2] | Potency [3] | Potency [4] | Potency [5] | Potency [6] | Potency [7] | Potency [8] | Potency [9] | Potency [10] | Potency [11] | Potency [12] | Potency [13] | Potency [14] | Potency [15] | Potency [16] | Potency [17] | Potency [18] | outcome [19] | max response [20] 2.98%

C=C(C)C#N
inactive: Potency [1] | Potency [2] | Potency [3] | Potency [4] | Potency [5] | Potency [6] | Potency [7] | Potency [8] | Potency [9] | Potency [10] | Potency [11] | Potency [12] | Potency [13] | Potency [14] | Potency [15] | Potency [16] | Potency [17] | Potency [18] | outcome [19] | max response [20] -5.47% and -20.9%

ClC(Cl)=C(Cl)Cl
inactive: Potency [1] | Potency [2] | Potency [3] | Potency [4] | Potency [5] | Potency [6] | Potency [7] | Potency [8] | Potency [9] | Potency [10] | Potency [11] | Potency [12] | Potency [13] | Potency [14] | Potency [15] | Potency [16] | Potency [17] | Potency [18] | max response [20] 2.53% and 3.68%

CC(=O)[O-].CC(=O)[O-].O.O.O.[Pb+2]
inactive: Potency [1] | Potency [2] | Potency [3] | Potency [4] | Potency [5] | Potency [6] | Potency [7] | Potency [8] | Potency [9] | Potency [10] | Potency [11] | Potency [12] | Potency [13] | Potency [14] | Potency [15] | Potency [16] | Potency [17] | Potency [18] | max response [20] 27.2% and 0.247%

BrCCBr
inactive: Potency [1] | Potency [2] | Potency [3] | Potency [4] | Potency [5] | Potency [6] | Potency [7] | Potency [8] | Potency [9] | Potency [10] | Potency [11] | Potency [12] | Potency [13] | Potency [14] | Potency [15] | Potency [16] | Potency [17] | Potency [18] | outcome [19] | max response [20] 9.69% and -0.139%
